Compounds with a hit are over-represented: about 6.5% of the library has one in this group of screens.
HCMV inh – inhibitors of human cytomegalovirus | activity change, negative = inhibition, % at 57.5 µM | HFF cells, HCMV-luciferase reporter, 72 h; active compounds read low | 410,000 compounds, 4.5% hits; in the data active = activity change below about -60%; inconclusive = no clear call, values can overlap the other calls; inactive = above about -39%
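Two compound doses tested in HFFs infected with HCMV-luciferase, MOI 1 PFU/cell, 72 h at 37C. Lysate luminescence read with OneGlo; data normalized against buffer-only and 10uM Salinomycin inhibitor controls.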
Vaccinia Venus – vaccinia inhibition (Venus reporter). Vaccinia virus Venus reporter expression, fluorescence. Potency, µM (titrated, usually from 36.5 µM), most hits filed as inhibitors. 330,000 compounds, 0.46% hits. AID 720580; calls by dose curve; tested in A549 cells; note: nearly all actives have a fitted effect of over 30% in size
Lassa entry inh – Lassa virus entry inhibition | AID 540256 | Potency, µM (series often up to 37.9 µM), usual class: inhibitors | 300,000 compounds, 1.2% hits | Lassa virus pseudotype entry inhibition, cell reporter; calls by dose curve; tested in HEK293 cells; note: nearly all actives have a fitted effect of over 50% in size
MARV entry inh – blocks Marburg virus binding to or entry into cells | Marburg virus pseudotyped entry inhibition, cell reporter | Potency, µM (titrated, usually from 37.8 µM), usual class: inhibitors | 300,000 compounds, 1.8% hits; calls by dose curve; tested in HEK293 cells
Vaccinia mCherry – inhibitors of vaccinia virus infection (mCherry reporter signal); Vaccinia virus mCherry reporter infection, fluorescence; Potency, µM (series often up to 36.5 µM), hits mostly inhibitors; 310,000 compounds, 0.63% hits; AID 720579; calls by dose curve; tested in A549 cells; note: nearly all actives have a fitted effect of over 35% in size
FMDV antiviral – blocks foot and mouth disease virus | FMDV antiviral cell-based qHTS | 410,000 compounds, 1.2% hits | Potency, µM (top dose mostly 57.9 µM), hits mostly inhibitors; calls by dose curve; tested in HEK293T cells; note: read-out not given here; nearly all actives have a fitted effect of over 45% in size
Large screens that a line does not name were inactive.

CN1C(=S)S[C@@H](N(O)C(=O)Nc2ccccc2)C1(C)C	none (no result: HCMV inh, Vaccinia Venus, Lassa entry inh, Vaccinia mCherry, FMDV antiviral)
Cc1ccc(-n2sc3cc(F)ccc3c2=O)c(C)c1	HCMV inh -70, Vaccinia Venus inconclusive, FMDV antiviral inconclusive (no result: Lassa entry inh, MARV entry inh)
CN(C)Cc1c(-c2ccc(Cl)cc2)nc2ccccn12	MARV entry inh inconclusive
COc1cc(C(=O)NCC(=O)N/N=C(C)\C=C\c2ccccc2)cc(OC)c1OC	HCMV inh -72.6, Vaccinia mCherry inconclusive
COCC1CCCN(Cc2ccc3c(c2)CN(C(=O)c2cccnc2OC)CCO3)C1 (stereo not given)	Vaccinia Venus inconclusive (no result: HCMV inh, Lassa entry inh, MARV entry inh)
NNc1nnc2c3cc(F)ccc3n(Cc3ccccc3)c2n1	HCMV inh -95, Lassa entry inh inconclusive, MARV entry inh inconclusive
CCOC(=O)N(C)[C@H]1C[C@H]2c3[nH]c4ccccc4c3CCN2C[C@H]1[C@H](C)O	none (no result: Lassa entry inh, MARV entry inh)
CCc1ccc2c(c1)C1(C(=O)N2)N2CCCC2C(C(=O)c2ccc3ccccc3c2)C12C(=O)Nc1ccccc12 (stereo not given)	HCMV inh inconclusive, Vaccinia Venus 13µM, Lassa entry inh inconclusive, MARV entry inh inconclusive, Vaccinia mCherry 28µM
CN(c1ccccc1)S(=O)(=O)c1cccc(C(=O)NNC(=O)c2ccccc2)c1	HCMV inh inconclusive, MARV entry inh inconclusive, FMDV antiviral inconclusive
CN(C)CCNc1ccc(CO)c2oc3ccc(O)cc3c(=O)c12	HCMV inh -99.1, Vaccinia Venus 10µM, Lassa entry inh inconclusive, MARV entry inh inconclusive, Vaccinia mCherry inconclusive
Cc1ccc(NC(=O)Cn2nc(N3CCN(c4ccccc4)CC3)ccc2=O)cc1F	none (no result: MARV entry inh)
Cc1ccc(CSCc2nc3ccccc3[nH]2)cc1	HCMV inh inconclusive, Lassa entry inh inconclusive, MARV entry inh inconclusive
Cc1ccc2cc(CNC(C)c3cccc4ccccc34)c(N3CCC(O)CC3)nc2c1 (stereo not given)	none (no result: HCMV inh, Lassa entry inh, MARV entry inh)
Cn1nnnc1Sc1ncnc2scc(-c3cccc4c3sc3ccccc34)c12	HCMV inh -91.8, FMDV antiviral 28.2µM (no result: Vaccinia Venus, Lassa entry inh, MARV entry inh, Vaccinia mCherry)
CCOc1ccc(-n2c(SCc3cc(=O)oc4cc(C)ccc34)nnc2-c2cccnc2)cc1	HCMV inh -64.6
Cc1c(Cl)cccc1NC(=S)NCCc1ccc(S(N)(=O)=O)cc1	HCMV inh -80, MARV entry inh inconclusive
Cc1ccc(-c2ccc([C@@H]3[C@@H](CO)N4C(=O)CN(C(=O)c5ccncc5)C[C@H]34)cc2)cc1	none (no result: Vaccinia Venus, Lassa entry inh, MARV entry inh, Vaccinia mCherry, FMDV antiviral)
Clc1cnc(N/N=C/c2cccs2)c(Cl)c1	Vaccinia Venus inconclusive, Lassa entry inh inconclusive, MARV entry inh inconclusive
CC(C)(C)c1ccc(/C=C2\Oc3cc(O)ccc3C2=O)cc1	HCMV inh -92, Vaccinia Venus inconclusive, Lassa entry inh inconclusive, MARV entry inh inconclusive
Cn1cnc([N+](=O)[O-])c1S(=O)(=O)Oc1ccc(Cl)cc1	Lassa entry inh inconclusive, MARV entry inh 11µM, Vaccinia mCherry inconclusive, FMDV antiviral 20µM
CC(=O)/C(C#N)=C1\NC(=O)[C@@H](Cc2ccccc2)S1	MARV entry inh 2.51µM (no result: HCMV inh, Vaccinia Venus, Lassa entry inh, Vaccinia mCherry, FMDV antiviral)
Cc1ccc(NC(=O)CSc2nc3ccccc3n2CC(=O)N2CCC(C)CC2)cc1C	Lassa entry inh inconclusive (no result: MARV entry inh)
COc1ccc(-c2nc3cnc(OC)nc3n(C[C@H]3CCCO3)c2=O)cc1	none (no result: HCMV inh, Vaccinia Venus, Lassa entry inh, MARV entry inh, Vaccinia mCherry)
N#Cc1cc2c(nc1SCC(N)=O)CCCCC2	none
O=C(Nc1ccc(Br)cc1)C1CCCN1S(=O)(=O)c1ccc(F)cc1 (stereo not given)	HCMV inh inconclusive
COc1ccc(-c2cnnn2-c2ccc(NC(=O)c3ccc(S(=O)(=O)N4CCCCC4)cc3)cc2)cc1	Lassa entry inh 7.08µM
CC(=O)Nc1ccc(/C(C)=N/Nc2nc(Nc3cccc4ccccc34)nc(N3CCOCC3)n2)cc1	HCMV inh -62, Vaccinia Venus inconclusive, Lassa entry inh inconclusive, MARV entry inh 1.4µM
Cc1ccc(OCCSc2nc3ccccc3n2CC(=O)N2CCCCC2)c(C)c1	none
S=c1[nH]nc(-c2cc(-c3ccccc3)n[nH]2)n1/N=C/C(Br)=C/c1ccccc1	HCMV inh -100, Vaccinia Venus inconclusive, Lassa entry inh inconclusive, MARV entry inh inconclusive, Vaccinia mCherry 14µM, FMDV antiviral inconclusive
COc1ncc2nc(-c3ccccc3)c(=O)n(C3CC3)c2n1	none (no result: HCMV inh, Vaccinia Venus, Lassa entry inh, MARV entry inh, Vaccinia mCherry)
Cc1ccc(C)c(CN2C(=O)c3ccccc3S(=O)(=O)c3ccc(C(=O)N4CCN(c5ccccn5)CC4)cc32)c1	HCMV inh -71.4, Lassa entry inh inconclusive, MARV entry inh inconclusive
O=C(Nc1ccncc1)C1C(=O)c2ccccc2N(Cc2ccccc2)C1=O (stereo not given)	Vaccinia Venus inconclusive (no result: HCMV inh, Lassa entry inh, MARV entry inh, FMDV antiviral)
COc1ccc(OC)c(C2=NOC(C(=O)Nc3ccccc3SC)C2)c1 (stereo not given)	none (no result: Vaccinia Venus, Vaccinia mCherry)
Cc1ccc(-n2c(-c3ccccc3)n[nH]c2=S)cc1	none
COc1ccc(OC)c(CN(CC(F)(F)F)S(=O)(=O)c2ccccc2Br)c1	none (no result: Vaccinia Venus, Lassa entry inh, MARV entry inh, Vaccinia mCherry, FMDV antiviral)

Screening results deposited in PubChem by National Center for Advancing Translational Sciences (NCATS).
